Each structure is given as a SMILES string. Counter-ions that a name gives are not always drawn.

In this assay the test system is Danio rerio larvae (5 dpf). In words: optomotor response to green moving lines, difference vs DMSO (percentage points (treated minus DMSO)); higher = more of the behaviour than the DMSO vehicle control. The note with it: 10 µM; exposure time: 3 h pre-incubation + 3 h imaging. The procedure:
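5-dpf wild-type zebrafish larvae were imaged in 96-well plates. They were treated with 190 Tocris FDA-approved drugs at 10 µM (1 µl/ml DMSO) for 3 h before and 3 h during imaging at 28.5 °C, 48 larvae per drug. Automated image analysis gave % time moving and optomotor responses. Values are drug group mean minus DMSO vehicle mean (n=844), in percentage points, for 10 behaviours.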
In the case of `CC(C)COCC(CN(Cc1ccccc1)c1ccccc1)N1CCCC1` (stereo not given) [Bepridil hydrochloride], the “optomotor response to green moving lines” value was -2.16.

Consider `CN1CCN(CCCN2c3ccccc3Sc3ccc(Cl)cc32)CC1` [Prochlorperazine dimaleate], for which the “optomotor response to green moving lines” value was 3.92.

In the case of `NC(=O)c1ncn([C@@H]2O[C@H](CO)[C@@H](O)[C@H]2O)n1` [Ribavirin], the “optomotor response to green moving lines” value was -3.77.

As for `CN1CC(=O)N2[C@H](c3ccc4c(c3)OCO4)c3[nH]c4ccccc4c3C[C@@H]2C1=O` [Tadalafil], the “optomotor response to green moving lines” value was -0.909.

With `COc1ccc([C@@H]2Sc3ccccc3N(CCN(C)C)C(=O)[C@@H]2OC(C)=O)cc1` [Diltiazem hydrochloride], the “optomotor response to green moving lines” value is -3.02.

Regarding `COc1cc2ncnc(Nc3ccc(F)c(Cl)c3)c2cc1OCCCN1CCOCC1` [Iressa], the “optomotor response to green moving lines” value is -10.8.

For `C#C[C@]1(O)CC[C@H]2[C@@H]3CCC4=CC(=O)CC[C@@H]4[C@H]3CC[C@@]21CC` [Levonorgestrel], the “optomotor response to green moving lines” value came out at 5.26.

For `CCc1c2c(nc3ccc(OC(=O)N4CCC(N5CCCCC5)CC4)cc13)-c1cc3c(c(=O)n1C2)COC(=O)[C@]3(O)CC`, the “optomotor response to green moving lines” value is -1.18.

Consider `Cc1cc2c(s1)Nc1ccccc1N=C2N1CCN(C)CC1` [Olanzapine], for which the “optomotor response to green moving lines” value came to 8.6.

Turning to `CCOC(=O)[C@H](CCc1ccccc1)N[C@@H](C)C(=O)N1[C@H](C(=O)O)C[C@@H]2CCC[C@@H]21` [Ramipril], the “optomotor response to green moving lines” value is -0.542.

Regarding `Nc1cc(N2CCCCC2)nc(N)[n+]1[O-]` [Minoxidil], the “optomotor response to green moving lines” value is -7.05.

As to `Cc1nc(Nc2ncc(C(=O)Nc3c(C)cccc3Cl)s2)cc(N2CCN(CCO)CC2)n1` [Dasatinib], the “optomotor response to green moving lines” value is -4.87.

Turning to `Cn1nnc2c(C(N)=O)ncn2c1=O` [Temozolomide], the “optomotor response to green moving lines” value is -1.84.

Turning to `C[C@@H]1C[C@H]2[C@@H]3CCC4=CC(=O)C=C[C@]4(C)[C@@]3(F)[C@@H](O)C[C@]2(C)[C@@]1(O)C(=O)CO` [Dexamethasone], the “optomotor response to green moving lines” value is 1.46.

For the molecule `Nc1nc(F)nc2c1ncn2[C@@H]1O[C@H](CO)[C@@H](O)[C@@H]1O` [Fludarabine], the “optomotor response to green moving lines” value was 1.3.

`O=C(O)C[C@H](O)C[C@H](O)/C=C/c1c(C2CC2)nc2ccccc2c1-c1ccc(F)cc1` [Pitavastatin calcium]: the “optomotor response to green moving lines” value amounted to 11.

In the case of `COc1ccccc1Oc1c(NS(=O)(=O)c2ccc(C(C)(C)C)cc2)nc(-c2ncccn2)nc1OCCO` [Bosentan], the “optomotor response to green moving lines” value is -5.7.

For the molecule `CCCc1nc2c(C)cc(-c3nc4ccccc4n3C)cc2n1Cc1ccc(-c2ccccc2C(=O)O)cc1` [Telmisartan], the “optomotor response to green moving lines” value was -3.99.

As for `CCCCNc1cc(C(=O)O)cc(S(N)(=O)=O)c1Oc1ccccc1` [Bumetanide], the “optomotor response to green moving lines” value amounted to 5.17.

`Cc1ccc(-c2cc(C(F)(F)F)nn2-c2ccc(S(N)(=O)=O)cc2)cc1` [Celecoxib]: the “optomotor response to green moving lines” value worked out at 0.469.

For `CN[C@H]1CC[C@@H](c2ccc(Cl)c(Cl)c2)c2ccccc21` [Sertraline hydrochloride], the “optomotor response to green moving lines” value is -6.64.

For `CCN(CC)CCNC(=O)c1c(C)[nH]c(/C=C2\C(=O)Nc3ccc(F)cc32)c1C` [Sunitinib malate], the “optomotor response to green moving lines” value is -7.59.

As to `CCOC(=O)[C@H](CCc1ccccc1)N[C@H]1CCc2ccccc2N(CC(=O)O)C1=O` [Benazepril hydrochloride], the “optomotor response to green moving lines” value was found to be 11.6.

On to `CN(C)CCC[C@@]1(c2ccc(F)cc2)OCc2cc(C#N)ccc21` [Escitalopram oxalate], for which the “optomotor response to green moving lines” value was determined as 1.9.

As for `CC(C)c1nc(N(C)S(C)(=O)=O)nc(-c2ccc(F)cc2)c1/C=C/[C@@H](O)C[C@@H](O)CC(=O)O` [Rosuvastatin calcium], the “optomotor response to green moving lines” value was 2.28.

Turning to `CC[C@H]1OC(=O)[C@H](C)[C@@H](O[C@H]2C[C@@](C)(OC)[C@@H](O)[C@H](C)O2)[C@H](C)[C@@H](O[C@@H]2O[C@H](C)C[C@H](N(C)C)[C@H]2O)[C@](C)(O)C[C@@H](C)CN(C)[C@H](C)[C@@H](O)[C@]1(C)O` [Azithromycin], the “optomotor response to green moving lines” value was -4.27.

On to `C[C@H]1O[C@H](O[C@H]2[C@H](O)[C@@H](O)[C@@H](O[C@H]3[C@H](O)[C@@H](O)C(O)O[C@@H]3CO)O[C@@H]2CO)[C@H](O)[C@@H](O)[C@@H]1N[C@H]1C=C(CO)[C@@H](O)[C@H](O)[C@H]1O` (stereo not given in full) [Acarbose], for which the “optomotor response to green moving lines” value turned out to be 6.59.

As to `COc1c(C)c2c(c(O)c1C/C=C(\C)CCC(=O)OCCN1CCOCC1)C(=O)OC2` [Mycophenolate mofetil], the “optomotor response to green moving lines” value was found to be 4.99.

For `OCCOCCN1CCN(C2=Nc3ccccc3Sc3ccccc32)CC1` [Quetiapine hemifumarate], the “optomotor response to green moving lines” value came to 10.3.

Take `COc1cc(Nc2c(C#N)cnc3cc(OCCCN4CCN(C)CC4)c(OC)cc23)c(Cl)cc1Cl` [Bosutinib]: the “optomotor response to green moving lines” value amounted to 2.65.

For `C[C@]12CC[C@@H]3c4ccc(O)cc4C[C@@H](CCCCCCCCC[S+]([O-])CCCC(F)(F)C(F)(F)F)[C@H]3[C@@H]1CC[C@@H]2O` (stereo not given in full), the “optomotor response to green moving lines” value is -7.68.

Regarding `Nc1cccc2c1CN(C1CCC(=O)NC1=O)C2=O` (stereo not given) [Lenalidomide], the “optomotor response to green moving lines” value was 7.44.

With `O=c1[nH]c(=O)n([C@H]2C[C@H](O)[C@@H](CO)O2)cc1C(F)(F)F` [Trifluorothymidine], the “optomotor response to green moving lines” value amounted to 6.4.

As for `O=C1CCc2cc(OCCCCc3nnnn3C3CCCCC3)ccc2N1` [Cilostazol], the “optomotor response to green moving lines” value came to 3.44.

For `Cc1ccc(O)c([C@H](CCN(C(C)C)C(C)C)c2ccccc2)c1` [Tolterodine L-tartrate], the “optomotor response to green moving lines” value stood at 0.477.

Take `CCOC(=O)C1=C(C)NC(C)=C(C(=O)OC)C1c1cccc(Cl)c1Cl` (stereo not given) [Felodipine]: the “optomotor response to green moving lines” value was -6.01.

For the molecule `NS(=O)(=O)Cc1noc2ccccc12` [Zonisamide], the “optomotor response to green moving lines” value came to 8.43.

For the molecule `Cc1nnc(C(C)C)n1C1C[C@H]2CC[C@@H](C1)N2CC[C@H](NC(=O)C1CCC(F)(F)CC1)c1ccccc1` (stereo in doubt) [Maraviroc], the “optomotor response to green moving lines” value came to 3.11.

On to `CC(=O)Nc1ccc(O)cc1` [Acetaminophen], for which the “optomotor response to green moving lines” value worked out at 8.32.

For `CC(C)(C#N)c1cc(Cn2cncn2)cc(C(C)(C)C#N)c1` [Anastrozole], the “optomotor response to green moving lines” value was -2.71.

Values taken from the supplement of paper PMC9023506.
